Results published in PubChem BioAssay AID431 (Sanford-Burnham Center for Chemical Genomics, 2006).
The whole screen tested about 63,000 compounds, of which about 1,100 (1.7%) were called active.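 The calls were made as follows: active = compounds whose percent cytotoxicity in the single-dose primary screen, scaled between solvent and toxic-drug controls, exceeds 50; inactive = the rest.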 What follows is part of a selection rich in actives, with near analogues and random picks from the rest. Measured potencies and affinities stand elsewhere.

assay: viability loss of HPDE-C7K cells – cell-based, fluorescence, HTS, primary screen (AID 431); conditions: HPDE-C7K KRASV12 cells, Alamar Blue viability, 48 h; at 10 µM; hits give high values;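 also: 0% = DMSO solvent wells and 100% = doxorubicin-treated wells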

| Compound | cytotoxicity |
| --- | --- |
| O=C(CCCC(=O)N(CC(=O)NC1CCCC1)Cc1ccc(F)cc1)Nc1ccccn1 | 14.7% (inactive) |
| Cc1nc(NC(=O)CSc2ccccc2N)sc1C | 3% (inactive) |
| Cc1sc2nc(SCC(=O)NCc3ccco3)n(-c3ccccc3)c(=O)c2c1C | 7.2% (inactive) |
| CCn1c(SCC(=O)Nc2ccc(N3CCOCC3)c(Cl)c2)nnc1-c1ccc(N)cc1 | 3.4% (inactive) |
| Cc1sc(NC(=O)c2ccco2)c(C(c2cccnc2)N2CCN(c3ccc(F)cc3)CC2)c1C (stereo not given) | 1.9% (inactive) |
| COc1ccc2nc(NC(=O)C3CCN(S(=O)(=O)c4cnc[nH]4)CC3)sc2c1 | 14.5% (inactive) |
| Cc1cc(C)c2[nH]c(=O)c(C(c3nnnn3Cc3ccc4c(c3)OCO4)N3CCC(C)CC3)cc2c1 (stereo not given) | -17.3% (inactive) |
| c1ccc(-c2ccc(-c3ccccn3)nn2)nc1 | 7.3% (inactive) |
| CCOC(=O)c1[nH]c2ccc(F)cc2c1NC(=O)CN1CCc2cc(OC)c(OC)cc2C1 | -3.4% (inactive) |
| Clc1ccc2nc(N3CCCCC3)sc2c1 | -11.1% (inactive) |
| CCN(CC)CCCN1C(=O)c2oc3ccccc3c(=O)c2C1c1cccc(OC)c1OC (stereo not given) | -9.4% (inactive) |
| Cn1c(N2CCC(C(N)=O)CC2)nc2c1c(=O)n(Cc1ccc(Cl)cc1)c(=O)n2C | 16.9% (inactive) |
| Cc1cc(C(=O)NCCN2CCN(c3cccc(Cl)c3)CC2)n(-c2ccccc2)n1 | 60.3% (active) |
| O=C(O)c1oc2ccccc2c1-n1cccc1 | 7.2% (inactive) |
| C=CCn1c(SCC(=O)N2CCN(C(=O)c3ccco3)CC2)nc2sc(CC)cc2c1=O | -11.5% (inactive) |
| CCOC(=O)c1cccc(Nc2nc(C)cc(C)n2)c1 | 0.1% (inactive) |
| CCOc1ccccc1NC(=O)CN(c1ccc(C)cc1)S(=O)(=O)c1c(C)noc1C | -7.2% (inactive) |
| Nc1c(NC2CCCCC2)c2ccccc2oc1=O | -25.2% (inactive) |
| COC(=O)C1=C(C)N(C)C(C)=C(C(=O)OC)C1c1ccncc1 | -1% (inactive) |
| Cc1cc(N2CCC(C(=O)Nc3ccc(F)cc3)CC2)nc(-c2ccccc2)n1 | -0.7% (inactive) |
| CN(C)CC(=O)Nc1cc(C(F)(F)F)ccc1Cl | -7.9% (inactive) |
| CCOC(=O)c1[nH]c2c(c1C)C(=O)CC(c1ccco1)C2 (stereo not given) | 59.2% (active) |
| O=c1oc2cc(O)ccc2c2c1CCCC2 | 30.5% (inactive) |
| CCN(CC)CCCN1C(=O)C(=O)/C(=C(/O)c2cc(C)ccc2C)C1c1cccnc1 (stereo not given) | -4.8% (inactive) |

| Compound | cytotoxicity |
| --- | --- |
| COc1cccc(NC(=O)C2CCN(c3ncccn3)CC2)c1 | 3% (inactive) |
| N=c1c(S(=O)(=O)c2ccccc2)cc2c(=O)n3ccccc3nc2n1Cc1ccco1 | 4.6% (inactive) |
| COc1ccc(N(C(=O)c2cccc(OC)c2OC)C2C=CS(=O)(=O)C2)cc1 (stereo not given) | -2.9% (inactive) |
| Cc1cccc(Nc2ccccc2C(=O)O)c1C | 6% (inactive) |
| O=C(CN1CCN(CCOCCO)CC1)N1c2ccccc2Sc2ccc(Cl)cc21 | -26% (inactive) |
| O=C(Nc1ccc(N2CCOCC2)c(Cl)c1)c1ccco1 | -11.5% (inactive) |
| Cc1nnc(NC(=O)c2cc3n(n2)C(C(F)(F)F)CC(C2CC2)N3)s1 (stereo not given) | -34.9% (inactive) |
| CCOc1ccc(-c2n[nH]c(C)c2Oc2ccc(OC)cc2)c(O)c1 | 16% (inactive) |
| COc1ccc(-c2nnc(SCC(=O)Nc3sc4c(c3C#N)CCC4)n2CC2CCCO2)cc1 (stereo not given) | -1.4% (inactive) |
| CN1CCN(C(=O)c2cc3c(n(-c4ccccc4)c2=O)CC(C)(C)CC3=O)CC1 | -5% (inactive) |
| COc1cc(S(=O)(=O)N2CCC(N3CCCCC3)CC2)ccc1-n1cnnn1 | 12.7% (inactive) |
| CCOc1ccc(-c2[nH]ncc2Oc2ccccc2OCC)c(O)c1 | 55.7% (active) |
| COCCCNC(=O)CS(=O)(=O)Cc1nc(-c2cccc(OC)c2)oc1C | -6.5% (inactive) |
| Cc1c(Cl)cccc1Nc1ccccc1C(=O)O | 46% (inactive) |
| CC(=O)Nc1cccc(OCC(O)Cn2cnc3ccccc32)c1 (stereo not given) | 3.6% (inactive) |
| COc1cccc2[nH]c3c(N4CCN(Cc5ccc6c(c5)OCO6)CC4)ncnc3c12 | 44.8% (inactive) |
| N#CCc1nc(CSc2nc3ccccc3o2)cs1 | -5.5% (inactive) |
| CCC(C)C(NC(=O)c1ccccc1NC(=O)c1ccco1)C(=O)O (stereo not given) | 1.4% (inactive) |
| Cc1nc(SCC#N)c2c3c(sc2n1)CCC3 | -15.5% (inactive) |
| Cc1nnc(C)n1/N=C/C=C/c1ccccc1 | -40% (inactive) |
| O=C1CC(C(F)(F)C(F)(F)C(F)(F)C(F)F)=Nc2ccccc2N1 | -3.2% (inactive) |
| CCC1S/C(=C(\C#N)C(=O)NCc2ccco2)N(c2ccc(Br)cc2)C1=O (stereo not given) | -5.6% (inactive) |
| O=C(O)Cn1cnc2scc(-c3cccs3)c2c1=O | 6.1% (inactive) |
| CCOC(=O)Cc1csc(NC(=O)CSc2ncnc3c2cnn3-c2ccc(OC)cc2)n1 | 4.2% (inactive) |

| Compound | cytotoxicity |
| --- | --- |
| CC1CC(C)CN(c2nc3c(c(=O)[nH]c(=O)n3C)n2CCSc2nc3ccccc3o2)C1 (stereo not given) | 2.4% (inactive) |
| Oc1ccc2cccnc2c1 | 4.8% (inactive) |
| Cc1cc(C)c2c(=O)n(CC(=O)NCCCN3CCN(c4ccccc4F)CC3)sc2n1 | 82.2% (active) |
| COc1ccc(CCNC(=O)CN2CCN(c3cccc(Cl)c3)CC2)cc1OC | 8.7% (inactive) |
| O=C(CC1(O)C(=O)N(Cc2ccc3c(c2)OCO3)c2ccccc21)c1ccccc1 (stereo not given) | -28% (inactive) |
| Cc1cccc(N2CCN(C(=O)Cc3c(C(=O)O)[nH]c4ccc(Cl)cc34)CC2)c1C | 57.9% (active) |
| O=S(=O)(/C=C/c1ccccc1)n1cnc2ccccc21 | 40.1% (inactive) |
| N#Cc1nc(COc2ccc(-c3ccccc3)cc2)oc1NCc1cccnc1 | 83.1% (active) |
| COc1ccc(S(=O)(=O)Cc2ccc(C(=O)NCCCN(C)c3ccccc3)o2)cc1 | 2.5% (inactive) |
| Brc1ccc(-c2nc(-c3ccncc3)no2)o1 | 0.3% (inactive) |
| CCOC(=O)C1CCN(C(=O)COc2ccc(Br)cc2)CC1 | 6.3% (inactive) |
| Cc1nnc(SCCn2c(N3CCCC(C)C3)nc3c2c(=O)n(C)c(=O)n3C)s1 (stereo not given) | 6.4% (inactive) |
| O=C1CCCc2nc(N3CCN(c4ccccc4)CC3)ncc21 | 20.9% (inactive) |
| Cc1oc2cc(O)ccc2c(=O)c1-c1cnn(-c2ccccc2)c1 | 22.6% (inactive) |
| O=C1c2cccnc2C(O)N1Cc1ccc(F)cc1 (stereo not given) | 1.3% (inactive) |
| O=C(O)CSC1CC(=O)N(c2cccc(Cl)c2)C1=O (stereo not given) | -10.2% (inactive) |
| COc1cc2c(cc1NC(=O)CCCN1C(=O)CCC1=O)oc1ccccc12 | 15.2% (inactive) |
| CC1Cc2ccccc2N1S(=O)(=O)c1ccc2c(c1)n(C)c(=O)c(=O)n2C (stereo not given) | 2.9% (inactive) |
| Nc1ccc2c(c1)-c1ccccc1S(=O)(=O)N2 | 16.8% (inactive) |
| CCOC(=O)Cn1c(=O)oc2cc(S(=O)(=O)Nc3cc(Cl)ccc3OC)ccc21 | 0.7% (inactive) |
| O=C(C1CCN(S(=O)(=O)c2cccc3cccnc23)CC1)N1CCN(C2CCCCC2)CC1 | 8.4% (inactive) |
| Cc1c(NCc2nc3ccccc3[nH]2)c(=O)n(-c2ccccc2)n1C | -7.6% (inactive) |
| CCOC(=O)C1CCCN(c2nc3ccccc3nc2C(C#N)C(=O)OCCOC)C1 (stereo not given) | 53.1% (active) |
| COc1cc(C(=O)Nc2ccccn2)cc(OC)c1OC | 21.5% (inactive) |

| Compound | cytotoxicity |
| --- | --- |
| O=C(O)c1cccc(S(=O)(=O)N2CCCC2)c1 | -8.3% (inactive) |
| C=C1[C@@H](C)C2[C@H](Cc3ccccc3)NC(=O)[C@]23OC(=O)CC[C@H](O)CCC[C@H](C)C/C=C/[C@H]3[C@@H]1O (stereo not given in full) | 59.8% (active) |
| O=S(=O)(NCc1cn2ccsc2n1)c1ccc2c(c1)OCCO2 | 4.2% (inactive) |
| CCOC(=O)c1ccc(NC(=O)CCc2nc(-c3ccccc3)no2)cc1 | -8% (inactive) |
| Cn1c(=O)n(CC(=O)OCc2ccccc2)c(=O)c2c1nc1n2CCCN1C1CCCCC1 | 0.1% (inactive) |
| Nc1c(S(=O)(=O)c2cccc(Cl)c2)c2nc3ccccc3nc2n1/N=C/c1ccc(O)c(O)c1 | 126% (active) |
| CCOC(=O)N1CCC(NC(=O)c2cc(S(=O)(=O)N3CCC4(CC3)OCCO4)ccc2F)CC1 | -4.2% (inactive) |
| CCOc1ccc(-c2n[nH]c(C)c2Oc2ccccc2OC)c(O)c1 | 2.5% (inactive) |
| O=c1[nH]c(Cc2ccccc2)nc2c1oc1ccccc12 | 10.4% (inactive) |
| CCOC(=O)CCCSc1nc2sc(C)c(C)c2c(=O)[nH]1 | 9.4% (inactive) |
| CC(=O)Nc1ccc(NC(=O)Oc2ccccc2)cc1 | -2.5% (inactive) |
| COc1ccc(S(=O)(=O)NC2CCCC2)cc1Br | 8.9% (inactive) |
| C=CCn1c(SCC(=O)Nc2cc(C)ccc2C)nnc1-c1cnccn1 | -12.5% (inactive) |
| O=C(Nc1ncnc2sc3c(c12)CCCCC3)c1ccco1 | 7.3% (inactive) |
| Cc1cccc2cc(C#N)c(SCCN3CCCCC3)nc12 | 57.1% (active) |
| Cc1ccc(CNC(=O)CCS(=O)(=O)c2ccc(Br)s2)o1 | -4.2% (inactive) |
| COc1ccc(-c2cc(C(F)(F)F)nc(SCC(=O)Nc3cc(C)on3)n2)cc1 | -11.8% (inactive) |
| c1ccc(-c2nnc3sc(-c4csc5c4CCCC5)nn23)cc1 | 71.6% (active) |
| Cc1ccc(OCCn2c(C)c(/C=N/n3cnnc3)c3ccccc32)cc1 | 41.7% (inactive) |
| COc1ccc(-c2nc3cc(NC(=O)c4ccc5c(c4)OCO5)ccc3o2)cc1 | -6.9% (inactive) |
| CCOCC(=O)Nc1nc2ccc(OCC)cc2s1 | 4.3% (inactive) |
| C/C=C/c1ccc(Oc2nnnn2-c2ccc(C(N)=O)cc2)c(OC)c1 | 1% (inactive) |
| CC1(C)Cc2c(c(N3CCOCC3)nc3sc(C(=O)N4CCCCC4)c(N)c23)CO1 | -5.9% (inactive) |
